Screens (PubChem)
Shown are actives, neighbours in structure and some others; about 1.1% of the full set was active somewhere.
Six1-Eya2 blk = Six1/Eya2 interaction inhibition | Q15475+O00167 | AlphaScreen GST-Six1/His-Eya2 binding, biochemical; active compounds read low | activity change, % (concentration not given with the values) | actives 0.56% (n = 360,000) | AID 651725
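GST-Six1 + His-Eya2 (5X stock: 250/500 nM); Tris pH 8.0, 300 mM NaCl, 0.05% BSA, 0.02% Tween 20; GSH donor/Ni acceptor beads; 1 h 37 °C dark; AlphaScreen readout.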
Mito fusion act = inhibitors of mitochondrial division or activators of mitochondrial fusion | S. cerevisiae fusion-defective mutant growth rescue, CellTiterGlo 48 h | Potency, µM (titrated, usually from 46.1 µM), hits mostly activators | actives 0.23% (n = 320,000) | AID 485298; active = well fitted activation curve with a large enough effect; inconclusive = small, poorly fitted or top-dose-only effect; inactive = no such curve, though single readings can be large or run the other way; also: nearly all actives have a fitted effect of over 45% in size
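Luminescent cell viability in 1536-well qHTS format served as the measure of rescued growth in ts fusion-mutant S. cerevisiae cultured on non-fermentable YPEG for 48 hours at 37C.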
MBNL1 CUG block = blocks human MBNL1 binding to CUG repeat RNA | Q9NR56 | TR-FRET MBNL1-His/biotin-(CUG)12 binding, 665/545 ratio | Potency, µM (top dose mostly 57.5 µM), actives largely listed as inhibitors | actives 0.036% (n = 280,000); active = well fitted inhibition curve with a large enough effect in the signal ratio, with a control signal flat, not every such curve was filed as active; inconclusive = small, poorly fitted or top-dose-only effect, or effect the other way, or a change in a side signal; inactive = no such curve, though single readings can be large or run the other way; the % refers to the signal ratio
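His-tagged MBNL1 binding to biotinylated (CUG)12 RNA was measured by TR-FRET using terbium anti-His antibody (0.055 ng/ul final) and streptavidin-XL665 (5 nM final). Compounds were titrated 92 nM to 58 uM; 60 min at room temperature.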
CtBP-E1A blk = inhibitors of CtBP/E1A interaction; AlphaScreen GST-E1A/His-CtBP binding, 1536-well; active compounds read low; activity change, % (no concentration beside the values); actives 0.49% (n = 340,000); AID 651724
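Homogeneous bead-based format: GST-tagged E1A captured on glutathione donor beads, His-tagged CtBP on nickel acceptor beads; compounds precede bead addition by 2 h at 37 °C.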
uPA generation = blocks generation of uPA at the cell surface; cell surface uPA generation assay, qHTS; Potency, µM (series often up to 38.3 µM), usual class: inhibitors; actives 0.31% (n = 330,000); AID 540303; active = well fitted inhibition curve with a large enough effect; inconclusive = small, poorly fitted or top-dose-only effect; inactive = no such curve, though single readings can be large or run the other way; tested in mouse RAW 264.7 cells; also: nearly all actives have a fitted effect of over 55% in size
Of the large screens only hits and unclear results are named; the others gave an inactive call; ! = repeats disagree. Rule as the data show it, unless noted: active = activity change below about -65%; inconclusive = mostly about -30% to -63%; inactive = weaker than that.

COc1cc2c(cc1OC)[C@@H]1O[C@](c3ccsc3)(C2)Oc2cc(C)n(-c3ccccc3)c(=O)c21	none (no result: Six1-Eya2 blk, CtBP-E1A blk, uPA generation)
O=c1c2ccccc2nc2c3ccccc3c(NCc3ccccn3)nn12	Six1-Eya2 blk inconclusive, CtBP-E1A blk -68.8
Cc1cccc(N=Nc2ccc(O)c3ncccc23)c1	Six1-Eya2 blk -84.5, CtBP-E1A blk -79.1
CCC(C)c1c(N)n(S(=O)(=O)c2ccc(C)cc2)oc1=O (stereo not given)	Six1-Eya2 blk -76.8, CtBP-E1A blk inconclusive (no result: Mito fusion act, MBNL1 CUG block)
COc1ccc(C(NC(=O)c2cccnc2)c2cc(Cl)c3cccnc3c2O)cc1OC (stereo not given)	Six1-Eya2 blk -91.2, CtBP-E1A blk -92.3
O=C(Nc1ccccc1O)c1cc(S(=O)(=O)N2CCOCC2)c(Cl)cc1Cl	MBNL1 CUG block inconclusive, CtBP-E1A blk inconclusive
CC(=O)N1CCN(CC(=O)Nc2cc(S(=O)(=O)N3CCCCC3)ccc2C)CC1	none (no result: Mito fusion act, MBNL1 CUG block)
COc1cccc(S(=O)(=O)N(C)C[C@H]2OCc3cnnn3CCCC(=O)N([C@H](C)CO)C[C@@H]2C)c1	none (no result: Mito fusion act, MBNL1 CUG block, uPA generation)
COC(=O)C1=C(C)NC(=O)CC1c1ccc(C(=O)OC)cc1 (stereo not given)	none
CCOC(=O)C1=C(C)NC(C)=C(C(=O)OCC)C1c1cccc([N+](=O)[O-])c1	none (no result: Mito fusion act, MBNL1 CUG block, uPA generation)
CCc1ccc(N=c2c([N+](=O)[O-])nn(-c3ccccc3)n2O)cc1	Six1-Eya2 blk inconclusive, Mito fusion act 17.8µM, MBNL1 CUG block inconclusive, CtBP-E1A blk inconclusive (no result: uPA generation)
O=C(NCc1ccco1)C1CC2CCC1C2 (stereo not given)	Six1-Eya2 blk -70.2, CtBP-E1A blk inconclusive
C=C(CC)C(=O)c1ccc(OCC(=O)O)c(Cl)c1Cl	MBNL1 CUG block inconclusive, uPA generation 4.47µM
COc1ccc(NC(=O)c2nc(C)c(C3(C)CC(c4cccnc4)=NO3)s2)cc1 (stereo not given)	uPA generation 1.58µM
Cc1ccc(S(=O)(=O)N2c3ccccc3OCC2c2ccccc2)cc1 (stereo not given)	none
COc1ccc(-n2nc([N+](=O)[O-])c(=NCCC3=CCCCC3)n2O)cc1	Six1-Eya2 blk -69.6, MBNL1 CUG block inconclusive, CtBP-E1A blk inconclusive
COc1ccc2oc(=O)c(-c3csc(Nc4ccc(O)cc4)n3)cc2c1	Mito fusion act 15.8µM, MBNL1 CUG block inconclusive
c1ccc(CNc2nc(-c3ccccc3)nc3ccccc23)cc1	none
Cc1ccccc1Oc1ccc2c(c1)[C@@H]1C[C@H](N(C)C(=O)c3ccco3)[C@H]([C@H](C)O)C(=O)N1CC2	none (no result: Mito fusion act, MBNL1 CUG block, uPA generation)
NC1(CO)COC(c2ccccc2)OC1 (stereo not given)	none (no result: Mito fusion act, MBNL1 CUG block, uPA generation)
Cc1cccc2sc(=S)[nH]c12	none (no result: Mito fusion act, MBNL1 CUG block, uPA generation)
COc1ccc(CCn2c(=N)c(C(=O)NCc3ccco3)cc3c(=O)n4ccccc4nc32)cc1	Six1-Eya2 blk -75.1, MBNL1 CUG block inconclusive, CtBP-E1A blk -82.9, uPA generation inconclusive
Cc1ccc(S(=O)(=O)N2CC3C(=O)C[C@@H](c4ccccc4)N(S(=O)(=O)c4ccc(CCCOCCOCCNC(=O)OC(C)(C)C)cc4)C3CC2c2ccccc2)cc1 (stereo not given in full)	none (no result: Mito fusion act, MBNL1 CUG block, uPA generation)
CN(C(=O)CSc1nnnn1-c1ccc(O)cc1)C1CCCCC1	none (no result: Mito fusion act, MBNL1 CUG block)
CN1C(=O)N(CC(=O)N2CCN(S(=O)(=O)c3ccc4c(c3)CCC4)CC2)C(=O)C12CCCCC2	none (no result: MBNL1 CUG block)
COc1cccc(-c2nc3nc(C)cc(C)n3c2NCc2ccccc2)c1	none (no result: Mito fusion act, MBNL1 CUG block, uPA generation)
COc1ccc(/C=C2\Oc3ccccc3C2=O)cc1	uPA generation 7.08µM (no result: Mito fusion act, MBNL1 CUG block)
COC(=O)c1ccc([C@H]2CC(=O)O2)cc1	uPA generation 4.47µM
O=C(CCl)N1CCN(S(=O)(=O)c2ccc3c(c2)CCC3)CC1	uPA generation 1µM (no result: MBNL1 CUG block)
CCOC(=O)N1CCN(c2c(NCc3ccc(Cl)cc3)c(=O)c2=O)CC1	uPA generation 2.82µM
COc1cccc(C(=O)Oc2ccccc2/C=C\C(=O)c2cc3ccccc3o2)c1	uPA generation 8.91µM
O=C1c2cccc(NCCCNCCO)c2C(=O)c2cccc(NCCCNCCO)c21	Six1-Eya2 blk -70.7, CtBP-E1A blk -79.2 (no result: Mito fusion act, MBNL1 CUG block)
CC(C)(C)c1ccc(C(=O)N2CCC2(C)C(=O)Nc2cnc3ccccc3c2)cc1 (stereo not given)	none (no result: Mito fusion act, MBNL1 CUG block, uPA generation)
